# Measurements: PubChem BioAssay (NCATS)
# Records with an inconclusive call do not appear. Calls of active or inactive are those of the source. Calls come from the whole dose curve; as a rule, active = well fitted inhibition curve with a large enough effect; inconclusive = small, poorly fitted or top-dose-only effect; inactive = flat fitted curve, though single readings scatter.
# Molecular target: Calcium and integrin-binding protein 1 (Homo sapiens) (UniProt Q99828)
# Test: Primary qHTS for Identification of Calcium Integrin Binding Protein 1 (CIB1) Competitor (AID 1508620); note: top concentration of the series differs between compounds
# Conditions: CIB1-GST / FITC-alphaIIb peptide fluorescence polarization; series mostly up to 114 µM; activity change, negative = inhibition: at the top concentration
# How it was run: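 Fluorescence polarization competition: GST-tagged CIB1 (1 uM final) preincubated with compound 15 min at room temperature, then FITC-labelled alphaIIb peptide (100 nM final) added. After 15 min at room temperature, polarization read at Ex 480/Em 540.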
# % is set by controls: 0 for no effect and ±100 for the full control effect.
# Chain of Calcium and integrin-binding protein 1 (Homo sapiens) (Q99828 whole entry, looked up): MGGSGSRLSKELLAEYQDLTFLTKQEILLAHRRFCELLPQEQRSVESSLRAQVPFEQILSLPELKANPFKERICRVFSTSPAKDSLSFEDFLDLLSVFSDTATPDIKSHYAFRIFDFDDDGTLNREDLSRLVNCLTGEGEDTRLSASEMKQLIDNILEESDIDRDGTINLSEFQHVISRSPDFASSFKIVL
row,Structure (SMILES),"activity change, negative = inhibition"
1,COc1ccc2oc(NC3=NC(c4[nH]ncc4Cl)C4=C(CCCC4=O)N3)nc2c1 (stereo not given),1.18% (inactive)
2,N#Cc1cccc(NS(=O)(=O)c2ccc3c(c2)CCC(=O)N3)c1,2.15% (inactive)
3,COc1c(Cl)cccc1NC(=O)c1c(NC(=O)Cc2ccccc2)sc2c1CCCC2,0.681% (inactive)
4,COc1cccc(CNc2ccc(S(=O)(=O)Nc3ccc(N4CCNCC4)cc3)cc2)c1O,-3.5% (inactive)
5,O=C1Nc2ccccc2/C1=C\c1ccc(O)cc1,-11.2% (inactive)
6,CS(=O)(=O)c1ccc(C(=O)OCC(=O)N2Cc3ccccc3C2)cc1[N+](=O)[O-],-29.6% (inactive)
7,NC(=O)C1CCN(c2ncc(-c3cccc(N4CCCC4)c3)s2)CC1,-12.1% (inactive)
8,Cc1c([S+](=O)([O-])N2CCN([S+](=O)([O-])c3c(F)cccc3F)CC2)sc2ccc(Cl)cc12,2.6% (inactive)
9,O=C(Nc1cccc([S+](=O)([O-])Nc2ccccc2F)c1)c1ccccc1,1.8% (inactive)
10,CC(=O)N1CCCc2cc(S(=O)(=O)Nc3ccc(C)c(C)c3)ccc21,-0.907% (inactive)
11,COc1ccc(-c2nnc3n2N=C(c2ccccc2OC)CS3)cc1OC,-5.83% (inactive)
12,Fc1cc(Nc2nc(-c3ccncc3)nc3ccccc23)ccc1N1CCCCC1,0.303% (inactive)
13,Cc1cc(C)nc(NC(=S)N2CCN(c3cncnc3)CC2)c1,-0.398% (inactive)
14,N/C(=N\c1nnc(-c2ccncc2)s1)Nc1ccc(F)c(C(F)(F)F)c1,5.88% (inactive)
15,Cc1ccc(OCCn2c(CCNC(=O)c3cccc4[nH]ccc34)nc3ccccc32)cc1,7.24% (inactive)
16,CC(=O)Nc1sc2c(c1-c1cncnc1)CCNC2,-11.7% (inactive)
17,Cc1ccc2nc3sc(C(=O)N4CCN(C5CCN(C)CC5)CC4)cc3cc2c1,-0.0408% (inactive)
18,Cc1ccc(OCCn2c(CCNC(=O)NC3CCCCC3)nc3ccccc32)cc1,40.5% (inactive)
19,Cc1ccccc1Nc1nc(C#N)nc(NC2CCCC2)n1,-0.329% (inactive)
20,Cc1cc(-c2nnc3n2CCCCC3)c(C)n1-c1cccc(C#N)c1,3.78% (inactive)

row,Structure (SMILES),"activity change, negative = inhibition"
1,FC(F)(F)c1cccc(CSc2nc3ncc(Br)cc3[nH]2)c1,1.98% (inactive)
2,O=C1NC(=O)/C(=C/c2cccn2-c2ccc(P(=O)(O)O)cc2)N1,0.227% (inactive)
3,Oc1ccc(COc2cccc3ccccc23)c2cccnc12,2.17% (inactive)
4,CSc1ccccc1-c1ncc(C)c(NCc2ccc(-c3cccnc3)cc2)n1,-0.187% (inactive)
5,CCOc1ccc(CCNC(=O)c2ccnn2Cc2cccc(C)c2)cc1OCC,-2.12% (inactive)
6,O=C(Nc1nnc(-c2ccncc2)s1)Nc1ccc(Cl)cc1F,4.95% (inactive)
7,N/C(=N\c1nnc(-c2ccncc2)s1)Nc1ccc(Cl)c(Cl)c1,7.38% (inactive)
8,COc1ccc(C(=O)Nc2ccc(-c3nc4ccccc4[nH]3)cc2)cc1F,6.11% (inactive)
9,N[C@@H](Cc1ccccc1)C(=O)Nc1ccc(Cl)cc1C(=O)c1ccc[nH]1,-1.83% (inactive)
10,c1nc(NCCCN2CCOCC2)c2cc(-c3ccc4c(c3)OCO4)ccc2n1,-3.8% (inactive)
11,Cc1ccc(NS(=O)(=O)c2cc3c(cc2N2CCCC2)NC(=O)CC3)cc1C,-9.69% (inactive)
12,O=C(NCCc1nc2ccccc2n1CCOc1ccccc1[N+](=O)[O-])C1CCCCC1,-1.21% (inactive)
13,COc1ccc(C2NC(=O)c3ccccc3N2)cc1COc1ccc(NC(C)=O)cc1 (stereo not given),2.32% (inactive)
14,FC(F)(F)c1cccc(-c2ccc(CNc3nc(-c4ccccc4C(F)(F)F)nc4ccccc34)cc2)c1,5.29% (inactive)
15,Cc1cc(C)nc(NC(=S)N2CCN(c3ccc(S(C)(=O)=O)cc3F)CC2)c1,-4.21% (inactive)
16,Cc1cc(C)n2ncc(C(=O)Nc3ccccc3Sc3ccccc3)c2n1,-2.02% (inactive)
17,CCCCC(OC(=O)CNC(=O)c1ccccc1)C(=O)Nc1cc(C(F)(F)F)ccc1Cl (stereo not given),3.67% (inactive)
18,Cn1nnnc1Sc1ncnc2scc(-c3cccc([N+](=O)[O-])c3)c12,-17.8% (inactive)
19,O=C1c2ccccc2NC(c2ccccc2O)N1Cc1ccccc1 (stereo not given),0.512% (inactive)
20,Cc1ccc(NS(=O)(=O)c2ccc3c(c2)CCC(=O)N3C)cc1Cl,-5.4% (inactive)
